Among the data in PubChem BioAssay (NCI) are growth values, retold here.

Some test systems named below: NCI-H23 lung; NCI-H226 lung; NCI-H322M lung; HOP-62 NSCLC; NCI-H460 lung; HOP-92 NSCLC; NCI-H522 lung; A549/ATCC NSCLC; 786-0 renal; COLO 205 colon; DU-145 prostate; K-562 leukemia; MALME-3M melanoma; MDA-MB-231 breast; RXF 393 renal; SF-268 CNS; SF-295 CNS; SF-539 CNS; UACC-257 melanoma; M14 melanoma.
Holding throughout (experiment): NCI-60 one-dose screen, 48 h (100 = growth as untreated, 0 = no growth, -100 = all killed)
Common to all, as to settings: 10 µM unless noted

Molecules are shown by their SMILES. This is part of a sample that, as a whole, favours compounds with a hit. Of some 83,000 tested, about 20% had one in any assay.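 96-well plates, one dose, 48 hours. Percent growth reported; active if below 10.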 Unmarked numbers belong to inactive results. Activity calls are given as the source filed them.

`COc1ccc2c(c1)Oc1nc(N)c(C#N)c(N)c1C2Sc1ccc(SC)cc1` (stereo not given): the growth with NCI-H23 lung is 44.1%; with NCI-H226 lung, 75.6%; with NCI-H322M lung it was 77.4%; in the assay with HOP-62 NSCLC, 100%; in the assay with NCI-H460 lung, 58%; in the assay with HOP-92 NSCLC, 18.4%. Moreover, the growth is -81.5% (active) in the assay on NCI-H522 lung; 85.7% in the assay with A549/ATCC NSCLC; 8.66% (active) in the assay with 786-0 renal; -3.1% (active) in the assay on COLO 205 colon; 46.2% with DU-145 prostate; 2.45% (active) in the assay with K-562 leukemia. Further, the growth in the assay with MALME-3M melanoma was -22.5% (active); in the assay on MDA-MB-231 breast it was 10.5%; with RXF 393 renal, -54.8% (active); in the assay with SF-268 CNS, 61.4%; in the assay with SF-295 CNS, 80.8%; with SF-539 CNS it was 14.7%. The growth was 67.3% in the assay on UACC-257 melanoma and 27.6% in the assay with M14 melanoma.
Take `Cc1cccc(C)c1NCc1nnc(-c2ccco2)o1`: the growth with NCI-H23 lung is 89%; with NCI-H226 lung it was 80.5%; in the assay on NCI-H322M lung it was 91.1%; in the assay on HOP-62 NSCLC, 80.2%; with NCI-H460 lung it was 97%; with HOP-92 NSCLC, 83.4%. Moreover, the growth with NCI-H522 lung was 72.8%; in the assay on A549/ATCC NSCLC, 86.8%; with 786-0 renal, 105%; in the assay with COLO 205 colon, 103%; with DU-145 prostate it was 99.9%; with K-562 leukemia, 100%. Besides, the growth in the assay on MALME-3M melanoma is 85.2%; in the assay with MDA-MB-231 breast, 79.7%; in the assay with RXF 393 renal it was 102%; with SF-268 CNS, 93.5%; with SF-295 CNS, 92.4%; in the assay on SF-539 CNS it was 97.7%. Also, the growth is 98.7% in the assay with UACC-257 melanoma and 99% with M14 melanoma.
For the molecule `COc1ccc(-n2nc(C(=O)NCC(=O)O)nc2-c2ccccc2)cc1`, the growth in the assay on NCI-H23 lung was 107%; with NCI-H226 lung, 105%; with NCI-H322M lung, 98.1%; in the assay on HOP-62 NSCLC, 108%; in the assay with NCI-H460 lung it was 116%; in the assay on HOP-92 NSCLC it was 97.1%. Further, the growth with NCI-H522 lung is 82.5%; in the assay with A549/ATCC NSCLC, 97.8%; in the assay on 786-0 renal, 102%; with COLO 205 colon it was 124%; in the assay with DU-145 prostate, 111%; with K-562 leukemia it was 93.4%. For the same molecule, the growth is 92.4% in the assay on MALME-3M melanoma; 108% in the assay on MDA-MB-231 breast; 120% in the assay on RXF 393 renal; 99.3% in the assay with SF-268 CNS; 107% with SF-295 CNS; 97.2% in the assay with SF-539 CNS. In addition, the values for the growth with UACC-257 melanoma and with M14 melanoma were 97.1% and 102%, respectively.
Regarding `COCCOCCOCc1n(Cc2ccc3ccccc3c2)c2ccccc2[n+]1Cc1ccc2ccccc2c1`, the growth in the assay with NCI-H23 lung is 5.56% (active); in the assay with NCI-H226 lung it was 17.2%; in the assay on NCI-H322M lung, 40.5%; in the assay on HOP-62 NSCLC it was 17.2%; in the assay on NCI-H460 lung it was 10.3%; in the assay with HOP-92 NSCLC it was -32.1% (active). The growth is -16.6% (active) with NCI-H522 lung; 33.1% in the assay on A549/ATCC NSCLC; 23.6% in the assay with 786-0 renal; -60.7% (active) with COLO 205 colon; 32.7% in the assay on DU-145 prostate; 11% with K-562 leukemia. Besides, the growth with MALME-3M melanoma is -18.1% (active); in the assay with MDA-MB-231 breast it was -1.76% (active); in the assay on RXF 393 renal it was 21.1%; in the assay on SF-268 CNS, 17.9%; in the assay on SF-295 CNS it was 13.1%; in the assay with SF-539 CNS, 37.2%. In addition, the growth is -13.1% (active) in the assay with UACC-257 melanoma and 6.95% (active) with M14 melanoma.
As for `CC1(c2ccccc2Cl)NC(=O)NC1=O` (stereo not given), the growth with NCI-H23 lung was 95.2%; in the assay with NCI-H226 lung, 98.6%; with NCI-H322M lung, 98.8%; in the assay with HOP-62 NSCLC it was 86.4%; with NCI-H460 lung, 106%; in the assay with HOP-92 NSCLC, 83.1%. Besides, the growth in the assay with NCI-H522 lung is 85%; with A549/ATCC NSCLC, 91.2%; with 786-0 renal, 99.2%; in the assay on COLO 205 colon, 108%; in the assay with DU-145 prostate, 105%; in the assay on K-562 leukemia, 100%. Besides, the growth in the assay with MALME-3M melanoma was 101%; in the assay with MDA-MB-231 breast it was 105%; with RXF 393 renal it was 113%; in the assay on SF-268 CNS it was 103%; in the assay on SF-295 CNS, 97.1%; with SF-539 CNS it was 99.5%. Moreover, the growth in the assay with UACC-257 melanoma was 91%; in the assay on M14 melanoma, 106%.
`NC(=O)c1ccc(C2C3=C(CCCC3=O)OC3=C2C(=O)c2ccccc2C3=O)cc1` (stereo not given): the growth is -34.7% (active) in the assay on NCI-H23 lung; 113% in the assay on NCI-H226 lung; 104% in the assay on NCI-H322M lung; 23.6% with HOP-62 NSCLC; 7.97% (active) with NCI-H460 lung; 71.2% in the assay on HOP-92 NSCLC. Further, the growth is -26.5% (active) with NCI-H522 lung; 26.7% with A549/ATCC NSCLC; 94.8% in the assay with 786-0 renal; -1.47% (active) in the assay with COLO 205 colon; 12.1% in the assay with DU-145 prostate; 5.5% (active) in the assay on K-562 leukemia. Besides, the growth in the assay on MALME-3M melanoma was -16.3% (active); in the assay on MDA-MB-231 breast it was 5.67% (active); with RXF 393 renal it was 60%; with SF-268 CNS it was 9.54% (active); in the assay with SF-295 CNS, 42.9%; with SF-539 CNS, 0.536% (active). Besides, the growth with UACC-257 melanoma was -7.13% (active); with M14 melanoma it was -0.786% (active).
As to `Oc1ccccc1-c1nc2c3ccccc3c3ccccc3c2o1`, the growth with NCI-H23 lung is 85.5%; with NCI-H226 lung, 85.8%; in the assay on NCI-H322M lung, 92.4%; with HOP-62 NSCLC it was 101%; in the assay with NCI-H460 lung, 69.6%; with HOP-92 NSCLC it was 83.8%. Moreover, the growth with NCI-H522 lung is 99.3%; with A549/ATCC NSCLC it was 90.9%; in the assay with 786-0 renal, 99.2%; in the assay with COLO 205 colon it was 85.7%; with DU-145 prostate, 104%; in the assay with K-562 leukemia it was 88.1%. For the same molecule, the growth was 91.9% in the assay with MALME-3M melanoma; 81.7% in the assay on MDA-MB-231 breast; 109% in the assay with RXF 393 renal; 89.8% in the assay on SF-268 CNS; 115% in the assay on SF-295 CNS; 105% in the assay with SF-539 CNS. The growth is 101% in the assay on UACC-257 melanoma and 103% in the assay on M14 melanoma.
